In PubChem BioAssay (Tox21) one finds Potency and viability change, negative = cytotoxic data, which are given here for 29 compounds.

Inconclusive results are not listed. Where a call stands in place of a potency, no number is given. A number with no mark means an inactive call. Active and inactive are the calls of the source. The call rests on the fitted dose curve; in most records, active means well fitted cell-killing curve with a large enough effect in the repeat runs; inconclusive means weak or mixed curves; inactive means flat fitted curve, though single readings scatter.

The assay can be described thus: qHTS assay to identify small molecule antagonists of the estrogen related receptor (ERR) signaling pathway from Tox21 library - cell viability counter screen (AID 1224834). Further: nearly all actives have a fitted effect of over 30% in size. The conditions noted are these: ERR reporter cells viability, CellTiter-Fluor, 17.5 h; series mostly up to 92.4 µM. The gist of the method: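 In this quantitative HTS format, ERR cells receive compounds in DMSO and are incubated for 17.5 h at 37 C. Live-cell protease activity is then detected with CellTiter-Fluor.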
Background: qHTS replaces the single test concentration by a dilution series.
Take `CC(CO)c1ccccc1` (centres undefined): the Potency result is “inactive”.

For `CC(=O)c1sc(C)nc1C`, the Potency result was “inactive”.

Turning to `O=S(O)(O)=S`, the viability change, negative = cytotoxic was 0.32% [at 8.39 µM].

With `CCO[Si](CCCS)(OCC)OCC`, the Potency entry is “inactive”.

Turning to `N[C@@H](COP(=O)(O)O)C(=O)O`, the viability change, negative = cytotoxic is -0.524% [at 19 µM].

Turning to `Brc1ccc(-c2ccccc2)cc1`, the Potency result was “inactive”.

For the compound `CCCCC(CC)COCCO` (centres undefined), the Potency entry was “inactive”.

As to `CN1C(C)(C)CCCC1(C)C`, the Potency entry was “inactive”.

Consider `Nc1nnc(-c2cccc(Cl)c2Cl)c(N)n1`, for which the Potency result is “inactive”.

Turning to `COc1nccnc1NS(=O)(=O)c1ccc(N)cc1`, the Potency result is “inactive”.

With `Nc1ncnc(Nc2ccccc2)n1`, the Potency result was “inactive”.

Regarding `CN1CCN(CC(=O)N2c3ccccc3C(=O)Nc3cccnc32)CC1`, the viability change, negative = cytotoxic was 2.62% [at 8.39 µM].

As for `CCCOC(=O)C(C)O` (centres undefined), the Potency entry is “inactive”.

As to `CC(=C(CCOC(=O)C(C)C)SSC(CCOC(=O)C(C)C)=C(C)N(C=O)Cc1cnc(C)nc1N)N(C=O)Cc1cnc(C)nc1N`, the Potency result was “inactive”.

Turning to `Cc1c(I)c(=O)n(-c2ccccc2)n1C`, the Potency result is “inactive”.

In the case of `CCCCCCCCSCC`, the Potency entry is “inactive”.

Turning to `COc1cc(NS(=O)(=O)c2ccc(N)cc2)nc(OC)n1`, the Potency result was “inactive”.

For `CCN(CC)CC(=O)Nc1c(C)cccc1C`, the Potency result is “inactive”.

Turning to `NC(CO)C(=O)NNCc1ccc(O)c(O)c1O` (centres undefined), the Potency entry was “inactive”.

Consider `CCCCCCCCCCl`, for which the Potency entry was “inactive”.

For the compound `CCOC(=O)c1ncn2c1CN(C)C(=O)c1cc(F)ccc1-2`, the Potency result was “inactive”.

In the case of `Cc1cc(C(C)(C)C)c(O)c(C)c1CC1=NCCN1`, the Potency result was “inactive”.

`O=C(OCc1ccccc1)C(=O)OCc1ccccc1`: the Potency result is “inactive”.

For the compound `CC(C)C(=O)OCCc1ccccc1`, the Potency entry was “inactive”.

For the compound `COc1cc(C(=S)N2CCOCC2)cc(OC)c1OC`, the Potency result was “inactive”.

Consider `COc1ccc(S(=O)(=O)N2c3ccc(Cl)cc3[C@@](O)(c3ccccc3Cl)[C@H]2C(=O)N2CCC[C@@H]2C(N)=O)cc1OC`, for which the Potency entry was “inactive”.

Turning to `NS(=O)(=O)c1ccc(NC(=O)CCC(=O)O)cc1`, the Potency entry is “inactive”.

In the case of `CCCCCCCCCCCCCC`, the Potency result was “inactive”.

`CC(=O)OC(C)OC(=O)C(C)c1ccc(-c2ccccc2)c(F)c1` (centres undefined): the Potency result was “inactive”.
